Vif-APOBEC3G blk – inhibitors of Vif-APOBEC3G interaction | 0.076% of 410,000 active | Q9HC16 | AID 602310 | Potency, µM (doses to about 46.1 µM), for the others: top-dose activity, negative = active, actives largely listed as inhibitors | HeLa A3G-eYFP + Vif (tagged APOBEC3G with the HIV-1 protein that degrades it), YFP fluorescence, overnight; also: potency is read from the fitted curve at half-maximal effect; % is scaled to controls: 0 for no effect and ±100 for the full control effect; nearly all actives have a fitted effect of over 60% in size
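Read-out is eYFP fluorescence (Ex 488/Em 500-530) from Vif-expressing HeLa A3G-eYFP cells; more signal means A3G escaped Vif-mediated degradation. Cells plated overnight, compound pinned in, incubated overnight at 37 deg C.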
ASM inhibitor – human S-ASM enzyme inhibition; P17405; 0.006% of 340,000 active; Potency, µM (highest dose often 57.5 µM), for inactives: at the highest dose activity change, negative = inhibition, most hits filed as inhibitors; placental ASM, HMU-PC fluorogenic substrate, 60 min; also: potency is read from the fitted curve at half-maximal effect
Target sequence (P17405 47-631 limits assumed): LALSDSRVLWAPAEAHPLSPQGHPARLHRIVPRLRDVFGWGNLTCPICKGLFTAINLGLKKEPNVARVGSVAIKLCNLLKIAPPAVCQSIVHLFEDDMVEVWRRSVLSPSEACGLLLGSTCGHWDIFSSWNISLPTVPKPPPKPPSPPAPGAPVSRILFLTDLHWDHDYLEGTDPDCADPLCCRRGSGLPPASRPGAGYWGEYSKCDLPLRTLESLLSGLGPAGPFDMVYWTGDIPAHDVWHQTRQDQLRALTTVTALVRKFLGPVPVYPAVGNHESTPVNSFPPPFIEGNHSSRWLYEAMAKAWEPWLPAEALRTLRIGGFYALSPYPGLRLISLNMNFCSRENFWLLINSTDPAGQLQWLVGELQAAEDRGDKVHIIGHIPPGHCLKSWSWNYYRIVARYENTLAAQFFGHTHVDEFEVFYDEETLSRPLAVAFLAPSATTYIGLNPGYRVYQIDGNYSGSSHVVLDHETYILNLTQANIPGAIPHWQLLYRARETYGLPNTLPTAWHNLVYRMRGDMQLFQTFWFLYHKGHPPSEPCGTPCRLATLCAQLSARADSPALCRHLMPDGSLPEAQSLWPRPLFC
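qHTS format. ASM enzyme prepared from human placenta hydrolyses the fluorogenic substrate HMU-PC0 (9 uM final) over 60 min at 37 °C after a 10 min compound preincubation.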
12-LOX inh – ALOX12 (human) lipoxygenase inhibition; P18054; purified 12hLO, xylenol orange hydroperoxide absorbance; Potency, µM (titrated, usually from 108 µM), without a hit: at the top dose activity change, negative = inhibition, most hits filed as inhibitors; 1.1% of 580,000 active; also: potency is read from the fitted curve at half-maximal effect; % is scaled to controls: 0 for no effect and ±100 for the full control effect
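Purified human 12hLO (150 nM final) in 25 mM Hepes, 0.01% Triton X-100, pH 7.0 was preincubated 15 min at room temperature with compound. Then 40 uM arachidonic acid was added, 30 min. Hydroperoxide was read by Fe-XO absorbance ratio 573/405 nm.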
Akt phos inh – inhibitors of Akt phosphorylation; AID 651550; 0.32% of 360,000 active; Neuro2A IGF-stimulated pAkt S473 HTRF, 20 min; stronger effect = lower value; activity change, % for hits at 50 µM; in the data active = activity change below about -80%; inconclusive = mostly about -51% to -80%; also: % is scaled to controls: 0 for no effect and ±100 for the full control effect
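Neuro2A cells in DMEM with 0.5% FBS, overnight at 37 deg C, given compound at single 50 µM final, then IGF (6 nM final) for 20 min at 37 deg C. Lysed; phospho-Akt Ser473 by HTRF after 24 h, 665/615 ratio.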
Vif-A3F inh – Vif-A3F binding inhibition. 0.2% of 390,000 active. HeLa A3F-eYFP + Vif (tagged APOBEC3F with the HIV-1 protein that degrades it), YFP fluorescence increase. Potency, µM (highest dose often 46.1 µM), without a hit: at the highest dose activity, negative = active; also: potency is read from the fitted curve at half-maximal effect; % of control where 0% means no effect; nearly all actives have a fitted effect of over 65% in size
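HeLa cells stably expressing Vif plus C-terminally eYFP-tagged A3F were seeded, incubated overnight at 37 deg C, dosed with compound, incubated overnight again at 37 deg C. Yellow fluorescence (Ex 488/Em 500-530) reported blocked Vif-mediated A3F-eYFP degradation.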
TSG101-PTAP inh – blocks PTAP/TSG101 interaction to inhibit HIV-1 budding | Potency, µM (highest dose often 115 µM), without a hit: at the top dose activity change, negative = inhibition, most hits filed as inhibitors | Fluorescence polarization, FITC-PTAP peptide / Tsg101 binding | Q99816 | AID 493005 | 340,000 tested, under 10 active; active = well fitted inhibition curve with a large enough effect in the main read-out, with a control signal flat, not every such curve was filed as active; inconclusive = small, poorly fitted or top-dose-only effect, or effect the other way, or a change in a side signal; inactive = no such curve, though single readings can be large or run the other way; also: potency is read from the fitted curve at half-maximal effect; % of control where 0% means no effect
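FP read-out: FITC-PTAP peptide, 50 nM final, binding Tsg101 binding domain, 10 uM final; 20 min, r.t.; 10 mM HEPES pH 7.5, 0.15 M NaCl, 0.01% Tween 20, 3 mM EDTA, 0.1 mM TCEP.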
Numbers without * were called inactive; i = inactive; ? = inconclusive; nt = no result given; ! = a repeat was not active; [ ] = remark or other dose. The list is not random: actives were taken first. Their share in the collection is about 1.4%. Unless noted, calls follow the shape of the dose curve; as a rule, active = well fitted curve in the direction sought with a large enough effect; inconclusive = small, poorly fitted or top-dose-only effect, or another doubt; inactive = no such curve, though single readings can be large; an effect the other way counts as inactive or inconclusive.

SMILES	Vif-APOBEC3G blk	ASM inhibitor	12-LOX inh	Akt phos inh	Vif-A3F inh	TSG101-PTAP inh
Cc1ccccc1NC(=S)N/N=C1\CC(C)(C)Oc2ccc(O)cc21	-1%	56%	40µM*	i	?	0%
CC(C)CC1=C/C(=C/c2ccc(-c3ccccc3)o2)C(=O)O1	1%	204%	13µM*	i	-23%	-1%
O=C(Cn1c(=O)oc2cc(S(=O)(=O)N3CCOCC3)ccc21)c1ccc(F)cc1	nt	nt	-2%	nt	nt	nt
Cc1c(NC(=O)c2ccc(F)c(S(=O)(=O)N3CCOCC3)c2)c(=O)n(-c2ccccc2)n1C	-1%	-2%	393%	-106%*	0%	-1%
CCCCNc1nc2c(c(=O)n(C)c(=O)n2C)n1Cc1ccc(F)cc1	nt	nt	4%	nt	nt	nt
C#CCOc1ccc(C2C(C#N)=C(N)Oc3cc(O)ccc32)cc1 (stereo not drawn)	-15%	1%	28µM*	i	-4%	-2%
CC(Oc1ccccc1)C(=O)N1CCN(C(=O)C(C)Oc2ccccc2)CC1 (stereo not drawn)	0%	2%	-5%	i	1%	-3%
CCN(CC)C(=O)C1=C(C)N(Cc2ccc(OC)cc2)C(=O)C(CC(=O)NCCN2CCOCC2)C1 (stereo not drawn)	-4%	nt	16µM*	i	1%	nt
Cc1cccc(Cc2c(C)nc3c(C(=O)N4CCN(Cc5ccc6c(c5)OCO6)CC4)cnn3c2C)c1	4%	-1%	-3%	-83%*	-10%	-11%
COc1cc(SC)ccc1C(=O)OCC(=O)Nc1cc(C)ccc1C	nt	nt	-23%	nt	nt	nt
O=C(/C=C/c1ccco1)NC(=S)Nc1ccc(Cl)cn1	-3%	-1%	35µM*	i	?	-4%
CCOc1ccc(C(=O)NCCN(C)C)cc1	1%	-1%	27%	i	-9%	nt
CCN(CC)C(=O)Oc1ccc2c(c1)O/C(=C\c1ccco1)C2=O	-15%	58%	?	i	-25%	1%
CCn1c(CCCOc2ccc(Cl)cc2Cl)n[nH]c1=S	-1%	-7%	25µM*!	i	0%	-5%
CCCc1cc(=O)oc2cc(OCC(=O)NCc3cccnc3)c(Cl)cc12	nt	nt	8%	nt	nt	nt
O=C(Nc1ccc2[nH]c(=O)[nH]c2c1)c1nn(-c2ccc(F)c(F)c2)c2c1CCC2	nt	nt	-29%	nt	nt	nt
C/C(CC1CC(C)OC1=O)=N\NC(N)=S (stereo not drawn)	0%	-3%	-3%	i	-12%	-5%
COc1ccc(NC(=O)C2CCCN(c3ccc4nncn4n3)C2)cc1Cl (stereo not drawn)	nt	nt	-11%	nt	nt	nt
Cc1ccc2c(CN3CCN(C(=O)c4ccco4)CC3)cc(=O)oc2c1	nt	nt	-2%	nt	nt	nt
CC1(C)C(c2ccccc2)=NC(c2ccc(Br)cc2)N1O (stereo not drawn)	1%	-4%	7.9µM*	i	-8%	0%
CC[C@@H](C)[C@H](NC(=O)OC(C)(C)C)c1nnc(S(=O)(=O)Cc2cc(C)ccc2C)o1	-14%	43%	404%	-127%*	-3%	-7%
CCc1nnc(NS(=O)(=O)c2ccc(NC(=S)NC(=O)/C=C/c3ccc(F)cc3)cc2)s1	-22%	-2%	10µM*	i	-14%	-6%
COc1ccc(/C=N/NC(=O)c2nn(-c3ccc(Cl)cc3)c(=O)c3c(N)scc23)cc1	?	?	7.9µM*	i	5%	0%
Oc1ccc(-c2nc(C3CC3)nc3c2CCN(Cc2ccc(C(F)(F)F)cc2)CC3)cc1	nt	nt	-26%	nt	nt	nt
Oc1c(CN2CCCCC2)cc(Br)c2cccnc12	-14%	1%	5.6µM*	i	0%	-12%
SMILES	Vif-APOBEC3G blk	ASM inhibitor	12-LOX inh	Akt phos inh	Vif-A3F inh	TSG101-PTAP inh
O=C(O)CCCC(=O)Nc1ccc(OCc2nc3ccccc3s2)cc1	-2%	1%	?	i	-9%	0%
C/C(=N\Oc1cc(N)cc([N+](=O)[O-])c1)c1ccncc1	nt	nt	-16%	nt	nt	nt
Cc1cccc(C2C3=C(Nc4[nH]n(-c5ccccc5)c(=O)c42)c2ccccc2C3=O)c1 (stereo not drawn)	-4%	0%	35µM*	i	2%	-4%
Cc1ccc(Cn2c(/C=C/c3ccco3)nc3ccccc32)cc1	?	4%	16µM*	i	-29%	-4%
CN(C)CC1CCC/C(=C/c2ccc(Cl)cc2)C1=O (stereo not drawn)	-6%	-2%	35µM*	i	?	0%
S=C1NC2=C(CCc3ccccc32)C(c2ccccc2Cl)N1 (stereo not drawn)	nt	nt	8.9µM*	nt	nt	nt
CSc1nc2c([nH]1)c(=S)n(C)c(=O)n2C	?	-2%	-10%	i	0%	-8%
Cc1ccc(NS(=O)(=O)c2c(F)cc(F)cc2Br)cc1C	nt	nt	15%	nt	nt	nt
CCc1cccc(C)c1NC(=O)Cn1nc(C(=O)O)c2ccccc2c1=O	nt	nt	16µM*	nt	nt	nt
O=C(Sc1ccc(Cl)cc1)c1ccccn1	-2%	-1%	2.8µM*	i	12%	1%
COC(=O)C1=C(C)N(Cc2ccccc2)C(=S)N[C@H]1c1cccc(F)c1	-6%	-12%	?	i	?	-7%
Clc1cccc(-c2nn3c(-c4ccc5ccccc5n4)nnc3s2)c1	nt	nt	35µM*	nt	nt	nt
S=C(NCCC(c1ccccc1)c1ccccc1)Nc1cccc(Cl)c1	5%	-3%	22µM*	i	-17%	-3%
CSc1ccc(/C=N/NC(=O)c2ccccc2F)cc1	nt	nt	-37%	nt	nt	nt
Cc1nc(-c2ccc(F)cc2)sc1CCNC(=O)C1CCCC1	nt	nt	1%	nt	nt	nt
Cc1ccccc1-c1n[nH]c(=S)o1	-7%	-3%	?	-102%*	-7%	-7%
O=[N+]([O-])c1ccc(NN=Cc2cccc3ccccc23)cc1	2%	-1%	-29%	i	2%	-6%
CCc1ccc(C(=O)NC(=S)Nc2ccc3c(c2)OCCO3)cc1	-4%	30%	14µM*	i	6%	0%
Cc1cc2cc(CNC(=S)Nc3ccc(OC(F)(F)F)cc3)ccc2[nH]1	-2%	-1%	32µM*	i	-12%	3%
Cc1ccc(C=Nc2ccc(C(C)(C)C)cc2)s1	nt	nt	-8%	nt	nt	nt
C/C(=N\Nc1ccccc1)c1cccc([N+](=O)[O-])c1	nt	nt	6.3µM*	nt	nt	nt
S=C(Nc1ccc(Nc2ccccc2)cc1)Nc1ccccn1	3%	-12%	5.6µM*	i	13%	0%
Cc1cc(C(F)(F)F)n2nc(C)c(-c3ccc(Cl)cc3)c2n1	0%	1%	-20%	i	-9%	0%
Cn1cc(CN2CCC(C(=O)NC(c3ccc(F)cc3)c3ccc4ccccc4n3)CC2)c2ccccc21 (stereo not drawn)	-7%	nt	45µM*	i	nt	nt
O=C(COC(=O)C1CCC(=O)N1)Nc1ccc(Cl)cc1Cl (stereo not drawn)	-1%	-4%	-17%	i	-20%	-5%
